Consider seven compounds from PubChem BioAssay (NCATS).

Inconclusive results are not listed. The source made the active and inactive calls. Calls follow the shape of the dose curve; as a rule, active = well fitted curve in the direction sought with a large enough effect; inconclusive = small, poorly fitted or top-dose-only effect, or another doubt; inactive = no such curve, though single readings can be large; an effect the other way counts as inactive or inconclusive.
Potency is read from the fitted curve at half-maximal effect.

One assay can be described thus: qHTS of pediatric cancer cell lines to identify multiple opportunities for drug repurposing: Confirmatory screen for BT-12 cells (AID 1347112).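 Also: viability read after 48 h of compound exposure; nearly all actives have a fitted effect of over 55% in size.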 As to activity change, negative = cytotoxic: % is scaled to controls: 0 for no effect and ±100 for the full control effect. As to conditions: BT-12 rhabdoid tumor cells, viability; series mostly up to 45.9 µM. The method, boiled down: (§1)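 Cells (500-1,000/well) rested 5 h, then received compounds for 48 h; metabolically active cells were measured by CellTiter-Glo luminescence. Final concentrations spanned up to 46 µM (MIPE, 11-point) or 0.59 nM-46 µM (NPC, 8-point) in primary screens, 11-point in follow-ups.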
A general note: In qHTS, concentration-response curves come from the screen itself.
As to `C[C@]12CC[C@@H]3c4ccc(O)cc4C[C@@H](CCCCCCCCCS(=O)CCCC(F)(F)C(F)(F)F)[C@H]3[C@@H]1CC[C@@H]2O` (some centres undefined), the Potency entry is “inactive”.

Consider `C[n+]1cc2c3c(ccc2c2ccc4cc5c(cc4c21)OCO5)OCO3`, for which the Potency was 3.23 µM (active).

With `NCCCNCCSP(=O)(O)O`, the activity change, negative = cytotoxic is 1.94% [at 9.58 µM] (inactive).

With `CN/C(=C\[N+](=O)[O-])NCCSCc1ccc(CN(C)C)o1`, the Potency result is “inactive”.

As to `CN1C[C@H](C(=O)N[C@]2(C)O[C@@]3(O)[C@@H]4CCCN4C(=O)[C@H](Cc4ccccc4)N3C2=O)C[C@@H]2c3cccc4[nH]cc(c34)C[C@H]21`, the Potency result was “inactive”.

The next assay can be described thus: qHTS of pediatric cancer cell lines to identify multiple opportunities for drug repurposing: Confirmatory screen for LAN-5 cells (AID 1347113). Also: nearly all actives have a fitted effect of over 65% in size. As to activity change, negative = cytotoxicity: % is scaled to controls: 0 for no effect and ±100 for the full control effect. Conditions: LAN-5 neuroblastoma cell viability; series mostly up to 45.9 µM. The method, boiled down: as §1
On to `Nc1nc(N)c2nc(-c3ccccc3)c(N)nc2n1`, for which the Potency entry was “inactive”.

With `C[C@]12CC[C@@H]3c4ccc(O)cc4C[C@@H](CCCCCCCCCS(=O)CCCC(F)(F)C(F)(F)F)[C@H]3[C@@H]1CC[C@@H]2O` (some centres undefined), the Potency entry is “inactive”.

With `C[n+]1cc2c3c(ccc2c2ccc4cc5c(cc4c21)OCO5)OCO3`, the Potency was 0.811 µM (active).

Regarding `C[C@]12C=CC(=O)C=C1CC[C@H]1[C@@H]3C[C@@H](O)[C@](O)(C(=O)CO)[C@@]3(C)C[C@H](O)[C@@]12F`, the Potency was 9.27 µM (active).

Turning to `CN/C(=C\[N+](=O)[O-])NCCSCc1ccc(CN(C)C)o1`, the Potency result is “inactive”.

A further assay in a line: qHTS of pediatric cancer cell lines to identify multiple opportunities for drug repurposing: Confirmatory screen for DAOY cells (AID 1347114). Also: nearly all actives have a fitted effect of over 65% in size. As to activity change, negative = cytotoxic: % is scaled to controls: 0 for no effect and ±100 for the full control effect. Conditions: DAOY medulloblastoma cells viability, cytotoxicity qHTS; series mostly up to 45.9 µM. The method, boiled down:
(§2)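 Viability measured as metabolically active cells via CellTiter-Glo luminescence following 48 hours of compound exposure, 11-point dilutions in confirmatory testing. 500-1,000 cells/well plated 5 hours before dosing; controls were DMSO and 2.3 µM bortezomib.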
`C[C@]12CC[C@@H]3c4ccc(O)cc4C[C@@H](CCCCCCCCCS(=O)CCCC(F)(F)C(F)(F)F)[C@H]3[C@@H]1CC[C@@H]2O` (some centres undefined): the Potency entry was “inactive”.

Turning to `C[n+]1cc2c3c(ccc2c2ccc4cc5c(cc4c21)OCO5)OCO3`, the Potency is 2.29 µM (active).

Turning to `C[C@]12C=CC(=O)C=C1CC[C@H]1[C@@H]3C[C@@H](O)[C@](O)(C(=O)CO)[C@@]3(C)C[C@H](O)[C@@]12F`, the Potency result is “inactive”.

For the compound `CN/C(=C\[N+](=O)[O-])NCCSCc1ccc(CN(C)C)o1`, the Potency result is “inactive”.

A further assay can be described thus: qHTS of pediatric cancer cell lines to identify multiple opportunities for drug repurposing: Confirmatory screen for NB-EBc1 cells (AID 1347115).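 Also: cells exposed to compound for 48 h before the viability read; nearly all actives have a fitted effect of over 45% in size.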 As to activity change, negative = cytotoxic: % is scaled to controls: 0 for no effect and ±100 for the full control effect. Conditions: NB-EBc1 neuroblastoma cells, viability (cytotoxicity); series mostly up to 45.9 µM. The method in brief: as §1
In the case of `C[C@]12CC[C@@H]3c4ccc(O)cc4C[C@@H](CCCCCCCCCS(=O)CCCC(F)(F)C(F)(F)F)[C@H]3[C@@H]1CC[C@@H]2O` (some centres undefined), the Potency result is “inactive”.

In the case of `C[n+]1cc2c3c(ccc2c2ccc4cc5c(cc4c21)OCO5)OCO3`, the Potency is 3.23 µM (active).

On to `C[C@]12C=CC(=O)C=C1CC[C@H]1[C@@H]3C[C@@H](O)[C@](O)(C(=O)CO)[C@@]3(C)C[C@H](O)[C@@]12F`, for which the Potency entry was “inactive”.

For `NCCCNCCSP(=O)(O)O`, the activity change, negative = cytotoxic is 10.1% [at 9.58 µM] (inactive).

Take `CN1C[C@H](C(=O)N[C@]2(C)O[C@@]3(O)[C@@H]4CCCN4C(=O)[C@H](Cc4ccccc4)N3C2=O)C[C@@H]2c3cccc4[nH]cc(c34)C[C@H]21`: the Potency result was “inactive”.

A short description of the next assay: qHTS of pediatric cancer cell lines to identify multiple opportunities for drug repurposing: Confirmatory screen for SJ-GBM2 cells (AID 1347116). Also: nearly all actives have a fitted effect of over 60% in size.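 As to activity change, negative = cytotoxic: plate controls were DMSO for no effect and bortezomib for full effect.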 As to conditions: SJ-GBM2 glioblastoma cells, viability; series mostly up to 45.9 µM. The method in brief:
as §2
Turning to `Nc1nc(N)c2nc(-c3ccccc3)c(N)nc2n1`, the Potency was 9.27 µM (active).

Take `C[C@]12CC[C@@H]3c4ccc(O)cc4C[C@@H](CCCCCCCCCS(=O)CCCC(F)(F)C(F)(F)F)[C@H]3[C@@H]1CC[C@@H]2O` (some centres undefined): the Potency entry was “inactive”.

In the case of `C[n+]1cc2c3c(ccc2c2ccc4cc5c(cc4c21)OCO5)OCO3`, the Potency was 3.62 µM (active).

With `NCCCNCCSP(=O)(O)O`, the Potency is 0.215 µM (active).

Take `CN/C(=C\[N+](=O)[O-])NCCSCc1ccc(CN(C)C)o1`: the Potency result is “inactive”.

The next assay can be described thus: qHTS of pediatric cancer cell lines to identify multiple opportunities for drug repurposing: Confirmatory screen for BT-37 cells (AID 1347117). Also: nearly all actives have a fitted effect of over 55% in size.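 As to activity change, negative = cytotoxic: plate controls were DMSO for no effect and bortezomib for full effect.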 Conditions: BT-37 pediatric cancer cells, viability; series mostly up to 45.9 µM. The method, boiled down:
as §1
Take `C[C@]12CC[C@@H]3c4ccc(O)cc4C[C@@H](CCCCCCCCCS(=O)CCCC(F)(F)C(F)(F)F)[C@H]3[C@@H]1CC[C@@H]2O` (some centres undefined): the Potency entry is “inactive”.

For `C[n+]1cc2c3c(ccc2c2ccc4cc5c(cc4c21)OCO5)OCO3`, the Potency was 1.44 µM (active).

Regarding `C[C@]12C=CC(=O)C=C1CC[C@H]1[C@@H]3C[C@@H](O)[C@](O)(C(=O)CO)[C@@]3(C)C[C@H](O)[C@@]12F`, the Potency is 9.27 µM (active).

Take `NCCCNCCSP(=O)(O)O`: the activity change, negative = cytotoxic was 0.812% [at 9.58 µM] (inactive).

With `CN/C(=C\[N+](=O)[O-])NCCSCc1ccc(CN(C)C)o1`, the Potency result is “inactive”.

On to `CN1C[C@H](C(=O)N[C@]2(C)O[C@@]3(O)[C@@H]4CCCN4C(=O)[C@H](Cc4ccccc4)N3C2=O)C[C@@H]2c3cccc4[nH]cc(c34)C[C@H]21`, for which the Potency result was “inactive”.

Another assay can be described thus: qHTS of pediatric cancer cell lines to identify multiple opportunities for drug repurposing: Confirmatory screen for TC32 cells (AID 1347118).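 Also: cells exposed to compound for 48 h before the read; nearly all actives have a fitted effect of over 65% in size.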 Conditions: TC32 Ewing sarcoma cells viability qHTS. The source says: Drug repurposing or repositioning has been offered as a strategy for drug development in oncology programs. This approach has special potential for childhood cancers and other rare or orphan diseases, where the expected return on new drug development has been a disincentive to pharmaceuticals.
In this project we exploit the poly-pharmacology of drugs to discover new indications via phenotypic screening of a panel of 19 well-characterized cell lines derived from solid tumors seen in children and adolescents. The goal is to identify approved drugs with previously unrecognized anticancer properties that has the potential to reveal new mechanisms and biological processes involved in carcinogenesis or drug resistance. We employed a titration-based paradigm (quantitative high-throughput screening or qHTS), where all compounds were tested at multiple concentrations for their effect on cell viability. Concentration-response curves (CRCs) were derived directly from the primary screen, and both potency and efficacy values were used to identify compounds with robust bioactivity profiles. We screened the NIH Chemical Genomics Center (NCGC) Pharmaceutical Collection (NPC) and Mechanism Interrogation Plate (MIPE) small molecule collections of approved and investigational compounds against these cell lines; and measured metabolically active cells after 48 hours of compound treatment as a proxy for cell viability.
Assay Submitter: Nathalia J. Martinez, National Center for Advancing Translational Sciences, National Institutes of Health, Rockville, MD, USA; email: natalia.martinez@nih.gov
[1] Shen, M et al. Quantitative high-throughput phenotypic screening of pediatric cancer cell lines identifies multiple opportunities for drug repurposing. Oncotarget 2017 Dec 19;9(4):4758-4772. PMID 29435139.
The cells were obtained from University of North Carolina (UNC), Pediatric Preclinical Testing Program (PPT), and Coriell Institute (CI).
qHTS cell viability assay:
Cells were assayed in growth media at a density of 500-1,000 cells/well. Five microliters of cells were dispensed into 1,536-well, white, solid-bottom, TC-treated plates (Greiner Bio One) using a multidrop dispenser and incubated at 37 degrees C, 5% CO2, under a humidified atmosphere for 5 hours. Twenty-three nanoliters of compounds and controls (neutral control DMSO or positive control bortezomib at final concentration of 2.3 uM) were subsequently transferred by Kalypsys pintool. For primary screens, the MIPE collection was tested at 11-point dilutions (final concentrations range from 0.78 nM to 46 µM) and the NPC collection at 8-point dilutions (final concentrations range from 0.59 nM to 46 µM). Compounds tested in follow-up screens were assayed at 11-point dilutions. Cells were incubated for 48 hours, followed by addition of 3 uL of CellTiter-Glo (Promega). After a 15min incubation at room temperature, samples were analyzed for luminescence intensity using a ViewLux High-throughput CCD imager equipped with clear filters.
For the compound `Nc1nc(N)c2nc(-c3ccccc3)c(N)nc2n1`, the Potency is 3.69 µM (active).

For the compound `C[C@]12CC[C@@H]3c4ccc(O)cc4C[C@@H](CCCCCCCCCS(=O)CCCC(F)(F)C(F)(F)F)[C@H]3[C@@H]1CC[C@@H]2O` (some centres undefined), the Potency was 8.27 µM (active).

For `C[n+]1cc2c3c(ccc2c2ccc4cc5c(cc4c21)OCO5)OCO3`, the Potency was 1.15 µM (active).

As to `C[C@]12C=CC(=O)C=C1CC[C@H]1[C@@H]3C[C@@H](O)[C@](O)(C(=O)CO)[C@@]3(C)C[C@H](O)[C@@]12F`, the Potency is 6.57 µM (active).

In the case of `CN/C(=C\[N+](=O)[O-])NCCSCc1ccc(CN(C)C)o1`, the Potency is 10.4 µM (active).

A further assay in a line: qHTS of pediatric cancer cell lines to identify multiple opportunities for drug repurposing: Confirmatory screen for MG 63 (6-TG R) cells (AID 1347119). Also: nearly all actives have a fitted effect of over 55% in size.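 As to activity change, negative = cytotoxicity: plate controls were DMSO neutral control for no effect and bortezomib for full effect.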 As to conditions: MG-63 (6-TG resistant) osteosarcoma viability; series mostly up to 45.9 µM. The method, boiled down:
as §1
In the case of `C[n+]1cc2c3c(ccc2c2ccc4cc5c(cc4c21)OCO5)OCO3`, the Potency was 1.62 µM (active).

Turning to `NCCCNCCSP(=O)(O)O`, the activity change, negative = cytotoxicity is 6.09% [at 9.58 µM] (inactive).

Regarding `CN/C(=C\[N+](=O)[O-])NCCSCc1ccc(CN(C)C)o1`, the Potency entry was “inactive”.

Turning to `CN1C[C@H](C(=O)N[C@]2(C)O[C@@]3(O)[C@@H]4CCCN4C(=O)[C@H](Cc4ccccc4)N3C2=O)C[C@@H]2c3cccc4[nH]cc(c34)C[C@H]21`, the Potency result was “inactive”.
